This is a sample that favours compounds with a hit; in the whole collection about 2.4% have one here.
LT uptake inh: anthrax lethal toxin internalization inhibition; Cells, anthrax lethal toxin internalization, FRET ratio (460/530); Potency, µM (titrated, usually from 40 µM), for inactives: top-dose activity change, negative = inhibition, hits mostly inhibitors; 0.67% of 70,000 active; AID 912; note: % is set by controls: 0 for no effect and ±100 for the full control effect; nearly all actives have a fitted effect of over 50% in size
AmpC inh det: AmpC beta-lactamase inhibition, detergent assay; 0.09% of 71,000 active; purified AmpC, nitrocefin hydrolysis with detergent; Potency, µM (series often up to 28.7 µM), without a hit: at the highest dose activity change, negative = inhibition; P00811; active = well fitted curve in the direction sought with a large enough effect; inconclusive = small, poorly fitted or top-dose-only effect; note: % is set by controls: 0 for no effect and ±100 for the full control effect
Target sequence (P00811 whole entry, looked up): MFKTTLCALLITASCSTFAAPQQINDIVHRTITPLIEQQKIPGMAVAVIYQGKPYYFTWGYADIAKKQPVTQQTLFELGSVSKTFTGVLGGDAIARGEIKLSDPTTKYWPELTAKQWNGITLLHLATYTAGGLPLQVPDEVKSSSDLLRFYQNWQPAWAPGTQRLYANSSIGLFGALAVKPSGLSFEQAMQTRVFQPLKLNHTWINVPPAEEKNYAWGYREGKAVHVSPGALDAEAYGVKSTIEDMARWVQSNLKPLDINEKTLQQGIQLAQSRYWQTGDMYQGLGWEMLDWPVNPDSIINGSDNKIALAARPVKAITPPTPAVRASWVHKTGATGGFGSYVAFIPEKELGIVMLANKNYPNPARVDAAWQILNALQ
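E. coli AmpC (5.3 nM) in 20 mM phosphate pH 7.0 with 0.01% Triton X-100, preincubated 15 min RT with compound; nitrocefin (2 uL of 800 uM stock) hydrolysis followed by 480 nm absorbance every 20 s over 4 min.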
SmPrx2 inh: inhibitors of Schistosoma mansoni peroxiredoxin 2; Potency, µM; S. mansoni Prx2 activity coupled to TGR/GSH (TGR is thioredoxin glutathione reductase), NADPH fluorescence loss, qHTS; AID 448; 0.07% of 65,000 active
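Activity is read as the drop in NADPH fluorescence (365/450 nm), recorded every 30 sec for 8 min after H2O2 addition. Prx2 is coupled to TGR-driven NADPH oxidation through glutathione, in phosphate buffer pH 7.4.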
AmpC nodet inh: inhibitors of E. coli AmpC beta-lactamase without detergent; P00811; AmpC nitrocefin hydrolysis, absorbance 480 nm, no detergent; Potency, µM (top dose mostly 28.7 µM), for inactives: top-dose activity change, negative = inhibition; 1.8% of 71,000 active; AID 585; note: % of control where 0% means no effect
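AmpC, 20 mM phosphate pH 7.0; 15 min cpd preinc, RT; start with nitrocefin (800 uM stock); A480 kinetic read, 20 s intervals, 4 min. No-enzyme wells = negative control.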
The depositor's hits bear a star; ? = inconclusive; / = no result shown; ! = not confirmed by another sample; [ ] = another dose, or the depositor's remark. Unless noted, calls come from the whole dose curve. Potency is the fitted concentration of half-maximal effect.

SMILES	LT uptake inh	AmpC inh det	SmPrx2 inh	AmpC nodet inh
Cc1cc(N2CCN(C)CC2)nc2ccc(NC(=O)c3ccc4c(c3)OCO4)cc12	?	-2%	>57	84%
O=C1OC2(c3ccc(O)cc3Oc3cc(O)ccc32)c2c1c(-c1ccccc1)c(-c1ccccc1)c(-c1ccccc1)c2-c1ccccc1	?	-5%[5.75 µM]	>57	2.5µM*
c1ccc(-c2cccc(N3CC[C@@]4(CCCNC4)C3)c2)cc1	?	1%	>57	?
NNc1c(C(N)=O)c2c(N)ncnc2n1[C@@H]1O[C@H](CO)[C@@H](O)[C@@H]1O	-11%[8 µM]	-3%[5.75 µM]	>57	-12%[5.75 µM]
CCCC1(CCC)C(=O)NC(=NCc2ccccc2)NC1=O	13µM*	1%	>57	-10%
CN1CC[C@@]2(CCCN(C(=O)c3cc(C(F)(F)F)cc(C(F)(F)F)c3)C2)C1	3%	0%	>57	-1%
CC1(C(=O)NC2CCCCC2)CCC(=O)N1Cc1cccs1 (stereo not given)	-25%	13%	>57	4µM*[single pt active]
Fc1cccc2sc(Nc3nnc(-c4ccccc4)o3)nc12	-2%	-1%	>57	13µM*[single pt active]
CCOC(=O)N1CCC(NC(=O)C2CCCN(S(C)(=O)=O)C2)CC1 (stereo not given)	?	-4%	>57	-6%
O=C(Nc1ccccc1)C1=C(O)CC(c2ccoc2)CC1=Nc1ccccc1 (stereo not given)	?	-2%	/	-14%
CCN(CC)CCCC(C)n1c(-c2ccccc2)nc2c(NCCOC)nc(C)nc21 (stereo not given)	-1%	17%	/	10%
Cn1c(=O)n2n(c1=O)[C@H]1[C@H](O)[C@H]3O[C@@H]3/C(=N/OC[C@@H](O)COCc3ccco3)[C@@H]1CC2	-3%[8 µM]	/	/	/
Cc1oc(-c2cccs2)nc1CS(=O)CC(=O)NCCc1ccccc1 (stereo not given)	-15%	7%	>57	10%
Cc1nn(-c2ccccc2)c2sc(C(=O)N(CC(=O)NC(C)(C)C)Cc3ccco3)cc12	13µM*	-6%	>57	77%
Cc1cc(NC(=O)c2noc3c2CCc2ccccc2-3)no1	-1%	9%	>57	4µM*[single pt active]
C=C(C)COc1ccc(-c2[nH]ncc2Oc2cccc(OC)c2)c(O)c1	?	3%	?	10µM*
O=C(Nc1cc(Cl)ccc1O)c1cc2n(n1)C(C(F)(F)F)CC(c1ccc3c(c1)OCO3)N2 (stereo not given)	?	-3%	>57	7.9µM*
Cc1c(C)n(C)c2ccc(C(=O)NCc3cccs3)cc12	?	15%	>57	4µM*[single pt active]
Cc1cc(NC(=O)CSc2c3c(nc4ccccc24)CCC3)no1	?	12%	>57	4µM*[single pt active]
CC(C)C[C@H](N)c1nnc(S(=O)(=O)Cc2cccc(F)c2)o1	?	2.5µM*	>57	?
CC(=O)Oc1ccc(C(c2ccc(OC(C)=O)cc2)c2ccccn2)cc1	0.16µM*	12%	>57	57%
Cc1cc(-c2ccc(N=Nc3cc(S(=O)(=O)O)c4ccccc4c3N)c(C)c2)ccc1N=Nc1cc(S(=O)(=O)O)c2ccccc2c1N	?	13µM*	/	5µM*
COc1ccc(-c2nnc(NC(=O)c3ccc(S(=O)(=O)N4CCCc5ccccc54)cc3)o2)cc1	-13%	9%	>57	13µM*
CC(C)N(Cc1nc2ccccc2[nH]1)C(C)C	-10%	9%	>57	4µM*[single pt active]
COc1ccc(S(=O)(=O)Cc2ccc(C(=O)NC(C)C)o2)cc1	0%	5%	>57	9%
SMILES	LT uptake inh	AmpC inh det	SmPrx2 inh	AmpC nodet inh
O=C1c2ccccc2C(Nc2ccc(S(=O)(=O)N3CCOCC3)cc2)N1c1cccnc1 (stereo not given)	?	10%	>57	4µM*[single pt active]
COc1ccc(-c2noc(-c3cc(Cl)ccc3Cl)n2)cc1OC	-14%	0%	>57	19%
O=C1C(C2=C(O)c3ccccc3C2=O)=Nc2ccccc21	-6%	11%	>57	13µM*
CC1(C)Cc2c(c(N3CCOCC3)nc3sc(C(=O)N4CCCCC4)c(N)c23)CO1	-10%	25%	>57	4µM*[single pt active]
O=c1[nH]c(SCc2c(Cl)c(Cl)c(Cl)c(Cl)c2Cl)nc(=S)[nH]1	0%[8 µM]	-5%[5.75 µM]	>57	-8%[5.75 µM]
O=C(Nc1cnc2ccccc2c1)c1cccnc1	-6%	10%	>57	4µM*[single pt active]
COc1cccc(-c2cc(C(=O)NCc3ccc(Cl)cc3)no2)c1	5%	3%	/	13µM*[single pt active]
Cc1ccc(NC(=O)NCCN2C(=O)C3C4C=CC(C4)C3C2=O)cc1 (stereo not given)	3%	10%	>57	4µM*[single pt active]
COc1ccc2[nH]cc(CCNc3ncncc3-c3cccnc3)c2c1	-3%	6%	>57	10%
COc1ccccc1NC(=O)NCCCN1CCN(c2cccc(Cl)c2)CC1	?	12%	>57	4µM*[single pt active]
CCOc1cccc(-c2nnc3sc(COc4ccc(C)cc4)nn23)c1	-13%	1%	>57	16%
O=CN1C[C@H]2C[C@@H](C1)c1cccc(=O)n1C2	-11%	3%	>57	5%
CCOc1ccc(NC(=O)CSc2nnc(Cn3c(=O)sc4ccccc43)n2C)cc1	-4%	25%	>57	4µM*[single pt active]
Cc1noc(C)c1C(=O)N1CCC2(CC1)CN(Cc1cc(C(F)(F)F)cc(C(F)(F)F)c1)C2	?	2%	>57	-3%
O=C(NC1CCCC1)c1ccc(CS(=O)(=O)c2ccc(Br)cc2)o1	-26%	8%	>57	4µM*[single pt active]
NC(=O)c1cc(-c2ccccc2)nc(N2CCOCC2)n1	-12%	24%	/	?
CN(C)CCn1nnnc1SCC1=C(C(=O)O)N2C(=O)[C@@H](NC(=O)Cc3csc(N)n3)[C@@H]2SC1	-13%[3.58 µM]	-4%[12.8 µM]	>57	0%[12.8 µM]
Cc1ccc2oc(-c3cccc(NC(=O)C4CCCO4)c3)nc2c1 (stereo not given)	0%	-2%	>57	113%
CCOC(=O)C1=C(C)N=c2s/c(=C\c3cccn3C)c(=O)n2C1c1cccc(OC)c1OC (stereo not given)	?	10%	/	33%
CN(C)c1ncc2nc(-c3cc(F)cc(F)c3)c(=O)n(C)c2n1	?	-4%	>57	-8%
COc1ccc(C2C(C(C)=O)=C(O)C(=O)N2CCO)c(OC)c1 (stereo not given)	-21%	-3%	>57	-3%
Cc1cc(C)cc(N(CC(=O)N2CCN(c3ccccc3)CC2)S(=O)(=O)c2c(C)noc2C)c1	?	15%	>57	108%
COc1ccc(S(=O)(=O)Cc2ccc(C(=O)NCc3ccco3)o2)cc1	-9%	8%	>57	4µM*[single pt active]
CCNc1nc(C)cc(COC)c1C#N	0%	11%	/	9%
C=CCN1CCN(c2nc3ccccc3nc2C#N)CC1	0%	0%	>57	44%
SMILES	LT uptake inh	AmpC inh det	SmPrx2 inh	AmpC nodet inh
Cc1ccc(C)c(-n2c(Cc3cc(=O)[nH]c(=O)[nH]3)nnc2SC(C)C)c1	-5%	13%	>57	4µM*[single pt active]
Cc1cc(Br)ccc1OCC(=O)N(Cc1nc(-c2ccccc2)no1)C(C)C	?	3%	>57	21%
O=C(Nc1ccc2c(c1)OCO2)C1CCN(S(=O)(=O)c2cccs2)CC1	-10%	10%	>57	?
COCc1cc(C)nc(N2CCOCC2)c1C#N	-21%	11%	/	4µM*[single pt active]
COc1cc(C(=O)OCC(=O)Nc2cc(C)on2)ccc1OCc1ccccc1Cl	2%	-2%	>57	13µM*
O=C1CCc2cc(S(=O)(=O)NC(C(=O)NCc3cccnc3)c3ccccc3)ccc2N1 (stereo not given)	1%	12%	>57	4µM*[single pt active]
